Inconclusive results are not listed. Activity calls are given as the source filed them. Calls follow the shape of the full dose curve.
Assay: qHTS assay for small molecule disruptors of the mitochondrial membrane potential - cell viability (AID 720634);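 also: human HepG2 liver cancer cells; nearly all actives have a fitted effect of over 20% in size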
Conditions: HepG2 viability, ATP luminescence (CellTiter-Glo), 1 h; series mostly up to 83.2 µM; activity change, negative = cytotoxicity: at the top concentration
How it was run: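 HepG2, 1 hr compound, 37 C. ATP luminescence via CellTiter-Glo, 30 min RT, same well as m-MPI.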
% is scaled to controls: 0 for no effect and ±100 for the full control effect.

**Q.** Which “activity change, negative = cytotoxicity” value does the source give for CCCCC(=O)OCC(=O)[C@]1(O)Cc2c(O)c3c(c(O)c2[C@@H](O[C@H]2C[C@H](NC(=O)C(F)(F)F)[C@H](O)[C@H](C)O2)C1)C(=O)c1c(OC)cccc1C3=O here?
**A.** Its value is 28.6% (inactive).

**Q.** For [O]=[Bi][O][Bi]=[O], which “activity change, negative = cytotoxicity” value is on record?
**A.** The value was -7.32% (inactive).

**Q.** For CC[C@@]1(O)C[C@H](O[C@H]2C[C@H](N(C)C)[C@H](O[C@H]3C[C@H](O)[C@H](O[C@H]4CCC(=O)[C@H](C)O4)[C@H](C)O3)[C@H](C)O2)c2c(cc3c(c2O)C(=O)c2c(O)cccc2C3=O)[C@H]1C(=O)OC, which “activity change, negative = cytotoxicity” value is on record?
**A.** Its value is -1.56% (inactive).

**Q.** With CC(C)N=c1cc2n(-c3ccc(Cl)cc3)c3ccccc3nc-2cc1Nc1ccc(Cl)cc1 as the compound, how does the “activity change, negative = cytotoxicity” value read?
**A.** The value was -9.57% [at 39.1 µM] (inactive).

**Q.** For CC(=C\c1ccccc1)/C=C1/SC(=S)N(CC(=O)O)C1=O, which “activity change, negative = cytotoxicity” value is on record?
**A.** Its value is 4.12% (inactive).

**Q.** Which “activity change, negative = cytotoxicity” value does the source give for CO[C@H]1C[C@H](O[C@@H]2/C(C)=C/C[C@@H]3C[C@@H](C[C@]4(CC[C@H](C)[C@@H](C5CCCCC5)O4)O3)OC(=O)[C@@H]3C=C(C)/C(=N/O)[C@H]4OC/C(=C\C=C\[C@@H]2C)[C@]43O)O[C@@H](C)[C@@H]1O here?
**A.** Its value is -9.34% (inactive).

**Q.** Which “activity change, negative = cytotoxicity” value does the source give for CC(C)(C)c1ccc(CN2CCN(C(c3ccccc3)c3ccc(Cl)cc3)CC2)cc1 (configuration not stated) here?
**A.** The value was -12.2% (inactive).

**Q.** For Cc1cc(Nc2ccccc2C(=O)O)ccc1Cl, which “activity change, negative = cytotoxicity” value is on record?
**A.** Its value is -14% (inactive).

**Q.** With C=C1C(=O)O[C@H]2[C@H]1CC/C(C)=C\CC[C@@]1(C)O[C@@H]21 as the compound, how does the “activity change, negative = cytotoxicity” value read?
**A.** The value was 25% (inactive).

**Q.** Which “activity change, negative = cytotoxicity” value does the source give for C#C[C@]1(O)CC[C@H]2[C@@H]3CCC4=C/C(=N/O)CC[C@@H]4[C@H]3CC[C@@]21CC here?
**A.** Its value is -20.1% (inactive).

**Q.** Which “activity change, negative = cytotoxicity” value does the source give for Cc1cccc(C)c1Nc1ncccc1C(=O)O here?
**A.** Its value is -8.2% (inactive).

**Q.** Which “activity change, negative = cytotoxicity” value does the source give for C=Cc1c(C)c2cc3nc(cc4[nH]c(cc5nc(cc1[nH]2)C(C)=C5CCC(=O)OC)c(CCC(=O)O)c4C)[C@@]1(C)C3=CC=C(C(=O)OC)[C@H]1C(=O)OC here?
**A.** Its value is -8.33% (inactive).

Reference: PubChem BioAssay (Tox21)
